Source: PubChem BioAssay (several laboratories)
An excerpt weighted towards active compounds, which were near 3.2% of everything screened.
AHR act – activators of human aryl hydrocarbon receptor | P35869 | AHR-responsive luciferase reporter cells, luminescence | activation, % at 5 µM | 2.5% of 320,000 active; in the data active means activation above about 47%
A3A deaminase – human APOBEC3A DNA deaminase inhibition; recombinant A3A, FAM/TAMRA ssDNA deamination fluorescence; 0.41% of 330,000 active; inhibition, % at 20 µM; AID 493011;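 active means at least 40% inhibition at 20 µM here, with at most 30% in a related deaminase screen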
APOBEC3G inh – inhibitors of human APOBEC3G DNA deaminase; recombinant A3G, ssDNA deamination FAM/TAMRA fluorescence; inhibition, % at 20 µM; 0.28% of 330,000 active;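 active means inhibition of at least 40% at 20 µM, with no more than 30% in the related APOBEC3A deaminase screen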
NTR1 agonist – NTR1 (human) agonism; NTR1-U2OS beta-arrestin-GFP spot imaging, agonist mode; 0.17% of 330,000 active; P30989; activation, % at 20 µM;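 active means activation at or above 40% of the spot to cytoplasm intensity ratio, with at least 20 cells analyzed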
Target sequence (P30989 whole entry, looked up): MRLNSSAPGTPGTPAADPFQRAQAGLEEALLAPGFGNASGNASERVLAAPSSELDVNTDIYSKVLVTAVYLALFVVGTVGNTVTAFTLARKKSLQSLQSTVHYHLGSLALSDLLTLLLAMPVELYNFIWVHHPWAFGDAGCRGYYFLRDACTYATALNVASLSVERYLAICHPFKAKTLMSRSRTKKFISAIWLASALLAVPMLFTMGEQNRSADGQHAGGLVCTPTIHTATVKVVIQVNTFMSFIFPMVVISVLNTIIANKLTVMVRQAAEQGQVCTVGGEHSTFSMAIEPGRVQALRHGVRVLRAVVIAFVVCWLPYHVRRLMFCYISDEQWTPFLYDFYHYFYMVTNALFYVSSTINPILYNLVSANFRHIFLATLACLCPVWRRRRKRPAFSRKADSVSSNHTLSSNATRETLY
Of the large screens only hits and unclear results are named; the others gave an inactive call.

O=C(NCc1csc(-c2ccccc2)n1)c1cc(F)cc2c1OCOC2	none
O=c1c2ccccc2ncn1-c1ccccc1[N+](=O)[O-]	none
Cc1ccc(NC(=O)C2CCCN(c3cnccn3)C2)c(C)c1 (stereo not drawn)	AHR act 47
O=c1c2ccc([N+](=O)[O-])c3cccc(c32)c2nc3ccccc3n12	AHR act 50
COc1ccc(/C=N\Nc2ncc(F)c(N3CCOCC3)n2)cc1OC	AHR act 59
Cc1ccccc1NC(=O)CCCC(=O)c1ccccc1	none
CCc1ccc(-c2cc(C(=O)N/N=C/c3c[nH]c4ccccc34)[nH]n2)cc1	AHR act 55
COc1ccc(C)cc1NC(=O)Nc1cnccn1	AHR act 57
COc1ccc(C(C)=O)cc1CSc1ccc2c(c1)OCCO2	none
NS(=O)(=O)c1cccc(NC(=O)COC(=O)Cn2cc(C(F)(F)F)ccc2=O)c1	none
CCCc1cc(=O)oc2cc3occ(C)c3cc12	AHR act 47
O=C(Nc1ccc2c(c1)OCO2)c1cncc(Br)c1	AHR act 93
CCn1c(SCC(=O)N2CC(C)OC(C)C2)nc2c([nH]c3ccccc32)c1=O (stereo not drawn)	AHR act 50
COc1ccc(CCNc2nc(-c3cccnc3)cs2)cc1OC	none
CCCN1C(=O)c2ccc(C(=O)Nc3cc(C)ccc3O)cc2C1=O	none
CCCn1c(N)c(N(CCOC)C(=O)Cc2ccc(S(=O)(=O)N3CCOCC3)s2)c(=O)[nH]c1=O	none
NC(=O)CCn1c(C(=O)c2cc(Cl)c(N)c(Cl)c2)c2ccccc2[n+]1[O-]	AHR act 76
O=C(N/N=C/c1c[nH]c2ccccc12)c1ccc(O)c(O)c1	none
Cc1cc(C)c(OCCCn2ccnc2)c(C)c1	none (no result: AHR act)
CCN(CC)C(=N)/C(C#N)=N/Nc1ccc(C)cc1	AHR act 75
CC1CCCN(C(=O)COc2ccc3c(c2)OCO3)C1 (stereo not drawn)	AHR act 52
Cc1ccc(/C=N/NC(=O)c2c[nH]c3ccccc23)s1	AHR act 50
COc1ccc(CCNC(=O)CSc2nn(-c3ccccc3)c(=S)s2)cc1	none
CCC(Sc1nncn1C)C(=O)Nc1nnc(-c2ccccc2Cl)s1 (stereo not drawn)	AHR act 52
Cc1ccc([N+](=O)[O-])cc1NC(=S)NCCc1ccccc1	AHR act 52
COc1ccccc1C(=O)Nc1ccccc1SC	AHR act 55
CCOc1ccc(NS(=O)(=O)c2ccc(-c3ccc(=O)[nH]n3)o2)cc1	none
COc1ccc(C(=O)N/N=C/c2c[nH]c3ccccc23)cc1	AHR act 56
Cc1cc(-c2nnc(SCC(=O)Nc3ccc(Br)cc3F)n2N)n[nH]1	none
N#Cc1c(Nc2ccccc2)sc(C(=O)C2CC2)c1N	AHR act 49
Cc1ccccc1NC(=O)c1cccc(C(=O)Nc2ccccc2C)n1	none
COc1cc(NC(=O)c2onc(C)c2Cl)c(OC)cc1Cl	AHR act 60
O=S(=O)(Nc1ccccn1)c1ccc(Cl)c2ccccc12	none
CCCCN1CCc2c([nH]c3ccccc23)C1=O	none
COc1ccccc1NC(=O)c1ccccc1SC	none
Cc1ccc(Cl)cc1NC(=S)N/N=C/c1cccc2ccccc12	AHR act 55
Cc1ccc(-c2cc(C(=O)NCc3ccccn3)c3ccccc3n2)cc1C	AHR act 56
Cc1cc(C(C)(C)C)ccc1OCCn1ccnc1	AHR act 50
COc1ccc(/C=C/C(=O)Oc2cc(C)[nH]c(=O)c2[N+](=O)[O-])cc1OC	none
COc1cc(OC)cc(-c2sc3ccc(OC)cc3c2C#CCO)c1	AHR act 49
CCc1nc(SCC(=O)c2cccs2)c2oc3ccccc3c2n1	AHR act 57
COc1ccccc1NC(=O)CSc1c2c(nc3ccccc13)CCC2	AHR act 47
COCOc1cc(O)c(C(=O)/C=C/c2ccccc2)c(OCOC)c1	none
O=C(Nc1nnc(C2CC2)s1)c1n[nH]c(=O)c2ccccc12	AHR act 65
Cc1ccccc1OCc1nnc(SCC(=O)O)n1-c1cccc(Cl)c1	none
CCC1CCCCN1C(=O)COC(=O)c1cc2ccccc2cc1O (stereo not drawn)	none
COc1ccc(OC)c(NC(=O)Nc2c(O)ccc3ccccc23)c1	AHR act 63
COc1ccc(NC(=O)Nc2cnccn2)c(OC)c1	none
Cc1csc(NC(=O)c2ccc3ccccc3n2)n1	AHR act 74
COc1ccc(S(=O)(=O)Nc2ccc(O)c3ccccc23)cc1	AHR act 61
CCOc1ccc(NC(=O)c2cc(S(=O)(=O)N3CCCCC3)c[nH]2)cc1	AHR act 48
O=C(c1ccccc1Cl)c1c(O)c2ccccc2oc1=O	AHR act 55
COC(=O)c1[nH]c2ccc(C)cc2c1NC(=O)Oc1ccccc1	AHR act 54
Cc1nc(NCCc2ccc(F)cc2)c2nnn(Cc3ccccc3)c2n1	none
CN1CCc2nc(SCC(=O)Nc3ccc(F)cc3)c(C#N)cc2C1	AHR act 67
CCc1ccc(/C=N/n2c(C)cc(C)c(C#N)c2=O)cc1	none
O=C(Cn1cnc2ccccc2c1=O)c1ccccc1	AHR act 48
C[n+]1c2n(c3ccccc31)N=C(c1ccc(-c3ccccc3)cc1)CS2	AHR act 53
COc1cccc(-c2nn(C)c3sc(C(=O)NCc4ccc5c(c4)OCO5)cc23)c1	AHR act 50
CCCc1cc(=O)[nH]c(Nc2ccc3c(c2)OCCO3)n1	AHR act 71
O=C(Nc1cccc(Cl)c1)NC1CC2CCC1C2 (stereo not drawn)	none
O=C(O)COc1ccc(/C=N/n2cnc3scc(-c4cccs4)c3c2=O)cc1	none (no result: A3A deaminase, APOBEC3G inh, NTR1 agonist)
COc1ccc(-c2ccc(-c3cc(=O)oc4cc(OC)c(OC)c(OC)c34)cc2)cc1	none (no result: AHR act)
Cc1c(C(=O)OCC(C)C)[nH]c2c1C(=O)CC(c1ccco1)C2 (stereo not drawn)	none
Cc1cc(OCCn2ccnc2)ccc1C(C)C	AHR act 64
CC(=O)c1cccc(NC(=O)C2C3C=CC(C3)C2C(=O)O)c1 (stereo not drawn)	none
Oc1c(N=Nc2ccc(F)cc2)ccc2ccccc12	AHR act 73
COc1cccc(Nc2nc(NCCO)nc(N3CCCC3)n2)c1	AHR act 48
Cc1c(C(=O)OC2CCCC2)[nH]c2c1C(=O)CC(c1ccco1)C2 (stereo not drawn)	AHR act 57
Clc1cccc(-c2nnc(-c3ccno3)o2)c1	none
Cc1ccc(-n2c(C)c(C)c3c(N)ncnc32)cc1	none
Cc1nc(C(F)(F)F)nc(Nc2ccc(Br)cc2)c1C#N	AHR act 51
